High-throughput results from PubChem BioAssay.
AddAB inh: growth inhibition of E. coli expressing H. pylori AddAB, primary screen, AddAB inhibitor project, absorbance | inhibition, % at 11.9 µM | actives 0.29% (n = 330,000) | AID 435030, 2010; in the data active means inhibition above about 12%;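 further: 0% = vehicle wells of infected cells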
phage Ecoli inh: growth loss of phage-infected E. coli, primary screen, RecBCD inhibitor project, absorbance, with phage, HTS | inhibition, % at 11.9 µM | actives 0.26% (n = 360,000) | AID 651602, 2012; in the data active means inhibition above about 11%
Tat transport: E. coli Tat export inhibitors, primary screen, MC4100, TorA-mCherry reporter, fluorescence, single point | inhibition, % at 10 µM | actives 0.036% (n = 340,000);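 active means mean replicate inhibition at least 50% and at least half of replicates individually reaching 50%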;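 further: exported cargo escapes ClpAP degradation while cytoplasmic cargo is degraded and loses fluorescence; 0% = median of neutral control wells and 100% = median of NaSCN control wells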
E coli growth-1: E. coli V3065 growth inhibition, primary screen, counter-screen for AddAB inhibitor project, absorbance, OD600; AID 449728, 2010; 18 h; actives 0.27% (n = 330,000); inhibition, % at 11.9 µM;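 active means inhibition above the campaign's mean inhibition across all tested compounds plus 3 SD, cut at about 9.9% in these data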;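 further: uninfected addAB+ strain grown without phage in ampicillin broth; 0% = DMSO wells and 100% = ciprofloxacin 0.95 µg/ml wells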
E coli growth-2: E. coli growth inhibition, primary screen, OD600; actives 0.21% (n = 330,000); OD600 absorbance (test concentration not listed); AID 1053175, 2014; Escherichia coli growth, 23 h; stronger effect = lower value;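 active means OD600 absorbance below the run mean of sample wells minus 3.6 SD, in any replicate, cut at about 0.56 in these data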
Numbers without * were called inactive; · = not tested or not shown. This is a sample that favours compounds with a hit; in the whole collection about 0.5% have one here.

SMILES	AddAB inh	phage Ecoli inh	Tat transport	E coli growth-1	E coli growth-2
O=C(COC(=O)c1ccccc1)Nc1ncc([N+](=O)[O-])s1	3.0	4.4	0.0	0.3	0.597
C(=NNc1ccc(-n2ccnc2)nn1)c1ccccc1	·	·	·	·	0.743
CSc1nc(O)c(C=C2C=Nc3ccccc32)[nH]1	·	·	·	·	0.644
O=C(CNS(=O)(=O)c1ccc(Br)s1)NCc1ccccc1	2.4	-0.3	-5.0	0.4	0.536*
COc1cc2c(cc1OC)CN(C(=S)Nc1ccccc1Cl)CC2	0.2	2.2	7.6	-3.6	0.431*
FC(F)(F)c1nnc(Nc2ccc(Cl)cc2)s1	6.2	7.0	-6.3	5.0	0.522
NC(=O)C1CC2(CC(c3cccc(NC(=O)C4CCC(=O)N4)c3)=NO2)CN1C(=O)c1cc([N+](=O)[O-])cc([N+](=O)[O-])c1 (stereo unspecified)	·	·	·	·	0.649
Cc1noc(C)c1COC(=O)c1cc(S(=O)(=O)N2CCOCC2)ccc1Cl	-3.7	3.3	21.8	1.5	0.676
COc1ccc(C)c2sc(=NC(=O)c3ccc(C(C)=O)cc3)n(C)c12	3.0	2.4	-6.7	-0.3	0.663
CNc1nc(NCc2ccccc2)c2ccccc2n1	1.8	3.9	-7.3	-0.3	0.482*
O=C(Nc1ccc(Cl)c(Cl)c1)Nc1ccon1	-0.9	4.8	1.5	1.3	0.538*
CC(NC(=O)c1[nH]cnc1C(=O)Nc1ccc(Cl)cc1)c1ccccc1 (stereo unspecified)	·	·	·	·	0.698
CCCOc1ccc(C=Nn2nnnc2N)cc1OC	·	·	·	·	0.671
O=C(Nc1ccccc1)Nc1ncc([N+](=O)[O-])s1	·	4.5	21.8	·	0.362*
C(=NNc1nncc2ccccc12)c1ccccn1	·	·	·	·	0.495*
Nc1nc(=S)c2[nH]c(=S)[nH]c2[nH]1	·	4.0	7.1	·	0.674
CCn1cc(SCC(=O)NCc2ccc3c(c2)OCO3)c2ccccc21	-1.1	2.7	-18.2	1.5	0.701
O=[N+]([O-])c1cccc(SSc2cccc([N+](=O)[O-])c2)c1	·	2.2	3.0	·	0.537*
CC(=O)OCC1=C(C(=O)O)N2C(=O)[C@@H](NC(=O)Cc3cccs3)[C@H]2SC1	2.9	2.3	-0.4	-1.8	0.046*
O=C(NN=Cc1ccncc1)C1CC1C(=O)NN=Cc1ccncc1 (stereo unspecified)	·	·	·	·	0.69
Cc1ccc(Nc2nc(NCc3ccco3)c3ccccc3n2)cc1	0.3	3.9	-64.0	4.3	0.411*
COc1ccc(C=NN2CCOCC2)cc1O	·	·	·	·	0.549*
Clc1cc2cccnc2c2ccccc12	3.0	1.9	4.0	1.9	0.678
c1ccc(-c2sc3ccccc3c2-c2ccc(OCCN3CCCCC3)cc2)cc1	1.2	1.6	10.2	1.6	0.649
CCOc1ccc(N2CC(C(=O)NCCN3C(=O)S/C(=C\c4ccc(OC)cc4)C3=O)CC2=O)cc1 (stereo unspecified)	0.9	0.9	-9.6	-0.5	0.717
SMILES	AddAB inh	phage Ecoli inh	Tat transport	E coli growth-1	E coli growth-2
O=C(NN=Cc1cc(Br)ccc1OC(=O)c1ccc(Br)cc1)c1ccncc1	·	·	·	·	0.697
CNC[C@H](Cc1ccccc1)NC[C@@H](Cc1cccc2ccccc12)NCCc1ccc(C)cc1	-1.8	-0.3	3.5	-1.7	·
Nc1nc(Nc2cccc(F)c2)nc2ccccc12	1.6	5.8	7.3	0.7	0.466*
CCN(Cc1ccccc1)c1ccc(C=NN=C(N)N)cc1	·	·	·	·	0.502*
Cc1cccc(-c2nnc(NC(=O)c3ccc(Cl)cc3)o2)c1	2.6	-2.3	-0.6	-0.5	0.517*
COc1cccc(C=Nn2cnc3cc(C)c(C)cc32)c1OC	·	·	·	·	0.687
CCCc1c(C(=O)NN=Cc2c(OC)ccc3ccccc23)nnn1-c1nonc1N	·	·	·	·	0.732
FC(F)(F)c1cc(CCN2CCNCC2CC2CCCCC2)cc(C(F)(F)F)c1 (stereo unspecified)	·	·	·	·	0.462*
COCCn1c(SCC(=O)NCc2ccc3c(c2)OCO3)nnc1-c1c[nH]c2ccccc12	1.0	92.8*	-0.9	0.6	0.793
Cc1ccc2ccc(C(Nc3ccccc3)c3ccc(C(C)C)cc3)c(O)c2n1 (stereo unspecified)	·	9.3	·	·	·
O=c1cnnc(NN=Cc2c[nH]c3ccccc23)[nH]1	·	·	·	·	0.711
COc1ccc(-c2ccc(-c3noc(-c4ccccc4OC)n3)c(OC)n2)cc1	2.8	0.8	52.6*	0.5	0.725
CN1CCC(NCCC(c2ccc(F)cc2)c2ccc(Cl)cc2)CC1 (stereo unspecified)	·	1.2	3.2	·	0.514*
Nc1nc(Nc2ccc(Cl)cc2)nc2ccccc12	0.7	3.3	-8.4	2.1	0.352*
N#CC(c1ccc(Cl)cc1)c1ccc2c(C(F)(F)F)cc(C(F)(F)F)nc2n1 (stereo unspecified)	3.2	14.7*	-15.5	1.6	0.683
CCN1CC2C3C(=O)N(Cc4ccccc4)C(=O)C3[C@](Cc3ccccc3)(C1=O)N2C(=O)c1ccc(C)cc1 (stereo partly specified)	·	·	·	·	0.67
O=C(NCc1ccc2c(c1)OCO2)Nc1cccc(Cl)c1	-0.3	2.3	0.5	0.3	0.678
Cc1cnnn1-c1ccc(C(=O)CCl)cc1	3.1	2.4	-16.1	2.4	0.508*
CCn1cc(C(=O)O)c(=O)c2cc(F)c(N3CCN(S(=O)(=O)c4ccc(Br)cc4)CC3)cc21	7.7	·	·	-0.2	·
CCn1cc(C(=O)NCC2CCCO2)c(=O)c2cc(F)c(N3CCN(C)CC3)cc21 (stereo unspecified)	2.0	2.8	-2.6	1.7	0.736
CCC(C)C1COCCS(=O)(=O)N1Cc1ccccc1F (stereo unspecified)	·	·	·	·	0.67
CCOCCCNc1ncnc2c1[nH]c1ccccc12	3.4	2.5	-1.1	1.7	0.692
C=CCNc1ncnc2c1[nH]c1ccc(Cl)cc12	6.9	9.0	-10.7	5.7	0.474*
O=C(Cn1cnc2ccccc2c1=O)Nc1ccc2c(c1)OCO2	1.1	5.0	1.9	2.5	0.684
COc1cc(/C=C/C(O)=C/C(=O)/C=C/c2ccc(O)cc2)ccc1O	8.5	10.6	3.8	10.1*	·
SMILES	AddAB inh	phage Ecoli inh	Tat transport	E coli growth-1	E coli growth-2
CCOC(=O)C1C2COc3ccc(Br)cc3C2N2C(=O)N(c3cccc(F)c3)C(=O)[C@@]12C (stereo partly specified)	·	·	·	·	0.708
Cc1ccc(Cn2cc(C=CC(=O)O)c(-c3ccccc3)n2)cc1	·	·	·	·	0.679
Cc1ccc(Nc2cc(C)nn2-c2nc(C)cc(=O)[nH]2)cc1	2.0	·	-14.3	1.9	0.492*
Cc1cc(-c2n[nH]c(=S)n2N=C/C(Br)=C/c2ccccc2)n[nH]1	·	·	·	·	0.0585*
COC(=O)NN=Cc1ccc([N+](=O)[O-])o1	·	·	·	·	0.0515*
Cc1ccc(C=NNC(=O)CSc2nnc(-c3ccc(Cl)cc3)n2-c2ccc(Cl)cc2)o1	·	·	·	·	0.686
O=C(CCN1CCOCC1)c1ccccc1	6.5	2.4	-30.1	-2.5	0.618
CCCCCn1nc(C)c(C=NNC(=O)c2ccoc2C)c1C	·	·	·	·	0.663
Cc1ccc(SCC(O)=C(C#N)c2nc3ccccc3n2C)cc1	·	·	·	·	0.71
CCN(CC)c1ccc(N=Cc2ccc([N+](=O)[O-])o2)cc1	11.6	4.9	-1.3	5.0	0.146*
CC(=NNC(=O)CSc1nc2ccccc2n1C)c1ccco1	·	·	·	·	0.701
